Reference: PubChem BioAssay (NCI)
About 83,000 compounds went through this panel and 20% of them were active in at least one assay; those are over-represented in the sample as a whole.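 For each line, cells grew in 96-well plates with the test compound present at a single concentration for 48 hours.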 The source made the active and inactive calls. How the source made its calls: active means growth percent below 10; inactive means the rest.

Test system: T-47D breast
Assay: NCI-60 one-dose screen, 48 h (100 = growth as untreated, 0 = no growth, -100 = all killed)
Details: 10 µM unless noted

Row | SMILES | growth
1 | O=S(=O)(c1ccccc1)N1CCCN(c2nc(-c3ccccc3)nc3nc(-c4ccccc4)oc23)CC1 | 99.4% (inactive)
2 | Cc1cc2oc(=O)cc(CP(=O)(O)O)c2cc1O | 98.8% (inactive)
3 | COC(=O)c1ccc2c(c1)c1c(C)c3ccncc3c(C)c1n2C | 29.7% (inactive)
4 | CCOC(=O)N1CCN(S(=O)(=O)c2oc(-c3ccc(Cl)cc3)nc2C#N)CC1 | 65.4% (inactive)
5 | CC(CN)[C@@H]1CC[C@]2(CO)CC[C@]3(C)[C@H](CC[C@@H]4[C@@]5(C)CCC(N)C(C)(C)[C@@H]5CC[C@]43C)[C@@H]12 (stereo not given in full) | 6% (active)
6 | C=CC1(C)C(O[Si](C)(C)C(C)(C)C)CC2C3OC(=O)NC31c1cccc3c1[C@H](C(=O)N3C)C2(C)C (stereo not given in full) | 23.8% (inactive)
7 | O=C1/C(=C/c2ccc(C(F)(F)F)cc2)COc2ccc(O)c(O)c21 | -36.8% (active)
8 | Cc1ccccc1CNc1c2ccccc2nc2ccccc12 | 24.6% (inactive)
9 | CCCCC(=O)Nc1ncc(Cc2ccccc2Cl)s1 | 34.1% (inactive)
10 | C=CCn1c(SCC(=O)Nc2ccc(C(=O)/C=C/c3cc(OC)c(OC)c(OC)c3)cc2)nnc1-c1cc(-c2ccc(OC)cc2)nc2ccccc12 | 84.9% (inactive)
11 | N#Cc1c(NC(=O)c2cccs2)[n+]([O-])c2ccc(Cl)cc2[n+]1[O-] | 91.4% (inactive)
12 | CCOC(=O)c1c2c(n3c1NCC3)-c1ccccc1C2=O | 97.7% (inactive)
13 | COc1ccc(NC(=O)c2cccc(C3CCc4c(cc(OC)c(OC)c4OC)O3)c2)cc1 (stereo not given) | 16% (inactive)
14 | C[C@@H](CO)[C@@H]1CC[C@]2(C(=O)N3CCN(C)CC3)CC[C@]3(C)[C@H](CC[C@@H]4[C@@]5(C)CC[C@H](O)C(C)(C)[C@@H]5CC[C@]43C)[C@@H]12 | 76.7% (inactive)
15 | COc1ccc(NC(=O)c2ccc(C(=O)Nc3ccc(OC)cc3OC)cc2)c(OC)c1 | 71.9% (inactive)
16 | CCN(CC)CCCC(C)Nc1ccc2cc(OC)ccc2n1 (stereo not given) | 103% (inactive)
17 | CCN(C(=O)N1CCN(c2cc3c(cc2F)c(=O)c(C(=O)O)cn3C2CC2)CC1)c1nc(-c2ccc(C)cc2)cs1 | 25.5% (inactive)
18 | CCOC(=O)n1cc(-c2nonc2-c2cn(C)c3ccccc23)c2ccccc21 | 40.6% (inactive)
19 | O=C1c2cccnc2C(=O)c2c1c(C(=O)OCCCN1CCCCC1)c1ccccn21 | 24% (inactive)
20 | Cc1ccc(Nc2nc(-c3ccc(F)cc3)c(C#N)c(=O)n2C)cc1 | 35.5% (inactive)
21 | COc1cc(/C=C2\C(=O)N(c3c(Cl)cccc3Cl)c3ccccc32)cc(OC)c1OCCCCCCn1c2ccccc2c(=O)c2ccccc21 | 89.6% (inactive)
22 | CSCCC(NC(=O)c1ccccc1)C(=O)N/N=C1\S/C(=C/c2ccc(Cl)cc2)C(=O)N1C (stereo not given) | 82.9% (inactive)
23 | CC1(C)CCC(S(=O)(=O)c2ccc3c(c2)/C(=N\O)c2cc(S(=O)(=O)N4CCN(c5ccc(F)cc5O)CC4)ccc2-3)CC1 | -90.6% (active)
24 | Cc1cscc(C)c1=S | 96% (inactive)
25 | O=C(O)C1CN(c2cccc(Cl)c2)N(c2cccc(Cl)c2)C1=O (stereo not given) | 88.9% (inactive)
26 | CCNC(=O)Oc1ccc(/C(=C(/C)Cc2ccc(OC)cc2)c2ccc(OCCN3CCCC3)cc2)cc1 | 42.7% (inactive)
27 | CC[C@H](C)[C@H](NC(=O)[C@H](CCCNC(=N)N)NC(=O)[C@H](Cc1c[nH]c2ccccc12)NC(=O)[C@@H](NC(=O)[C@H](CCCCN)NC(=O)[C@H](CCCCN)NC(=O)[C@@H](NC(=O)[C@@H](NC(=O)[C@@H](NC(=O)[C@H](CCCCN)NC(=O)[C@H](Cc1ccccc1)NC(=O)[C@H](CCCCN)NC(=O)[C@H](CCCCN)NC(=O)[C@H](Cc1ccccc1)NC(=O)[C@@H](NC(=O)[C@@H](N)CCCCN)[C@@H](C)CC)[C@@H](C)O)[C@@H](C)CC)[C@@H](C)CC)C(C)C)C(=O)N[C@@H](Cc1ccccc1)C(=O)NCC(=O)N[C@@H](CCCNC(=N)N)C(=O)N[C@@H](Cc1ccccc1)C(N)=O | -30.1% (active)
28 | CC1O[C@@H]2C[C@@](O)([C@H]1O)n1c3ccccc3c3c4c(c5c6ccccc6n2c5c31)C(=O)NC4=O (stereo not given in full) | 8.92% (active)
29 | Cc1nc2sc(C(=O)Nc3cccc(Cl)c3)c(N)c2cc1C(O)c1ccccc1 (stereo not given) | 50.6% (inactive)
30 | CC(C(=O)O)n1c(O)c(C=Nc2cccnc2)sc1=S (stereo not given) | 81.2% (inactive)
